# Results as given in the supplement of paper PMC10105736.
# Unmarked numbers belong to inactive results.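 How the source made its calls: active = MAPPIT score above the 99th percentile of random reference set scores in the same batch; inactive = at or below it.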
# B1: BicD (protein)
# chain: MSSASNNGPSADQSVQDLQMEVERLTRELDQVSSASAQSAQYGLSLLEEKSALQQKCEELETLYDNTRHELDITQEALTKFQTSQKVTNKTGIEQEDALLNESAARETSLNLQIFDLENELKQLRHELERVRNERDRMLQENSDFGRDKSDSEADRLRLKSELKDLKFRETRMLSEYSELEEENISLQKQVSSLRSSQVEFEGAKHEIRRLTEEVELLNQQVDELANLKKIAEKQMEEALETLQGEREAKYALKKELDGHLNRESMYHISNLAYSIRSNMEDNASNNSDGEEENLALKRLEADLSTELKSPDGTKCDLFSEIHLNELKKLEKQLESMESEKTHLTANLREAQTSLDKSQNELQNFMSRLALLAAHVDALVQLKKQIDVKEQGKEGGQKKDELEQQLRALISQYANWFTLSAKEIDGLKTDIAELQKGLNYTDATTTLRNEVTNLKNKLLATEQKSLDLQSDVQTLTHISQNAGQSLGSARSTLVALSDDLAQLYHLVCTVNGETPTRVLLDHKTDDMSFENDSLTAIQSQFKSDVFIAKPQIVEDLQGLADSVEIKKYVDTVSDQIKYLKTAVEHTIDMNKHKIRSEGGDALEKVNTEEMEELQEQIVKLKSLLSVKREQIGTLRNVLKSNKQTAEVALTNLKSKYENEKIIVSDTMSKLRNELRLLKEDAATFSSLRAMFAARCEEYVTQVDDLNRQLEAAEEEKKTLNQLLRLAVQQKLALTQRLEEMEMDREMRHVRRPMPAQRGTSGKSSFSTRPSSRNPASSNANPF
# B2: Blos1 (protein)
# chain: MLTSMVKEHHKEQAKRKQEQEVRRKEAIEASNELTQSLVDTLNVGVAQAYLNQKRLDAEAKQLHLGATNFAKQTHQWLQLIDQFSTALKDLGDVENWARSIEGDMHTINQTLELAYKASRATQTSSGAGTSLEASTSASASANPSAT
# B3: bcd (protein)
# chain: MAQPPPDQNFYHHPLPHTHTHPHPHSHPHPHSHPHPHHQHPQLQLPPQFRNPFDLLFDERTGAINYNYIRPYLPNQMPKPDVFPSEELPDSLVMRRPRRTRTTFTSSQIAELEQHFLQGRYLTAPRLADLSAKLALGTAQVKIWFKNRRRRHKIQSDQHKDQSYEGMPLSPGMKQSDGDPPSLQTLSLGGGATPNALTPSPTPSTPTAHMTEHYSESFNAYYNYNGGHNHAQANRHMHMQYPSGGGPGPGSTNVNGGQFFQQQQVHNHQQQLHHQGNHVPHQMQQQQQQAQQQQYHHFDFQQKQASACRVLVKDEPEADYNFNSSYYMRSGMSGATASASAVARGAASPGSEVYEPLTPKNDESPSLCGIGIGGPCAIAVGETEAADDMDDGTSKKTTLQILEPLKGLDKSCDDGSSDDMSTGIRALAGTGNRGAAFAKFGKPSPPQGPQPPLGMGGVAMGESNQYQCTMDTIMQAYNPHRNAAGNSQFAYCFN
# B4: run (protein)
# chain: MHLPAGPTMVANNTQVLAAAAAAAAAAAAAVAQGPGPQQSSNATTASAIAINPAQSLANTSTHSASSTGSSTPDLSTNNTSSSSNATTSPQNSAKMPSSMTDMFASLHEMLQEYHGELAQTGSPSILCSALPNHWRSNKSLPGAFKVIALDDVPDGTLVSIKCGNDENYCGELRNCTTTMKNQVAKFNDLRFVGRSGRGKSFTLTITIATYPVQIASYSKAIKVTVDGPREPRSKQSYGYPHPGAFNPFMLNPAWLDAAYMTYGYADYFRHQAAAQAAQVHHPALAKSSASSVSPNPNPSVATSSSSAVQPSEYPHPAAAVAAAAGQPAAMMPSPPGAAPATPYAIPQFPFNHVAAAAAAKAATPHAFHPYNFAAAAGLRARNAALHHQSEPVHVSPASSRPSSSSPTQQHVLLKLNTSIETSSIHEQSASDGDSDDEQIDVVKSEFDLDKSLDVAPLRMRCDLKAPSAMKPLYHESGPGAVANSRQPSPETTTKIKSAAVQQKTVWRPY
# B5: Gos28 (protein)
# chain: MGGSSYDVLRKQARSLENEIDLKLVAFSKIGAGSGGGGSGGLGGVDTSPLLGEHVFDSLSEEIEQMLEKLSSLNESMSDLPASGAAAMHTLQRHREILQGYRQEFNKICANHTMRIEREELLRGSGLATSSGSPSISGLNRREMYLKESGHLNSASHLVNDQINIAIETRDHLHAQRQAFKRLQTRFNDISNRFPLISSLIQRINIKKRRDSLILGAVIGFCVILLLLYAFN
# B6: Polr3F (protein)
# chain: MATEVSQLLLAVVQGIPAGATNDDLTKALPDVPAATRVEALNILLQEGGIEILKKGEKLVYRAKDPEKKSALPKDADNEEKVVYGIVEEGGNKGIWIRDIRMKSNLNMIQLNKILKNLETKKLIKAVKSVNASKKKVYMLYNLEPDLSITGGAWYQDQDFEVEFVDVLNQQCLRFLQMKRDSAEKKREGPLAFKQMSCCTVNEVQKFISDLGISKVNLAEADLETILKTVVYDGNAERVRQQDGSFVYRAVNAPLPPTGLVQMPCGICPVIKNCSNCGDVTAITCEYMRDWLD
# B7: disco (protein)
# chain: MEHIMNPFMSPAYLLGHGPHSHQHVHSHLPSHPQPNAASPASSPGGSSGSGSGSAAGSGTGSGSSLKPRRWGSPPINLAGQFINPATGKKRVQCSICFKTFCDKGALKIHFSAVHLREMHKCTVEGCNMVFSSRRSRNRHSANPNPKLHSPHIRRKISPHDGRTAQQFPVFSPGTAAAAAAVAGRLPVAFPGLLPPPPPHHGHHPYVMFGGQAGLHGLGLLSTGCQDPDSGSVDNEQDADPEDDNDFVYVDMQANSSSPAASSEDQEEHERDNEQDEEMHCSLSLASSSSIAADEERAADQPLDFSLHKRRKSEQDREQEQEQEQEREREAEKEQEQDVESDKEHEPEQEHELEREKRSPSDAFSMDQLLGKRKRHDSTASSSACSTAAASSASSSSASASANPPQTSIKMDLDPDSDSAYMTSRRQMLPLPVLDLEEHHHLRLLQTQMFAAAAAAAATSQAPPTAFLPAGSPVDLAKDSPPMWSLLSEMYRSMLLKTQHQQYNHHHQLQQQHQQEQHHHLTLSHHHQEQHHHLGHHHMGHHHHHHHQHHQQQPQQQSPAATNAPISV
# Assays:
# Assay in all cases: MAPPIT interaction score (arbitrary units); higher = stronger binary interaction signal, active = hit call of the paper
# BicD = conditions: MAPPIT configuration: N-C; pair source set: Lit-BM-16
# BORCS6 = conditions: MAPPIT configuration: N-C; pair source set: screen_3
# Bin1 = conditions: MAPPIT configuration: N-N; pair source set: Lit-BM-16
# Dhx15 = conditions: MAPPIT configuration: N-N; pair source set: DPIM
# p53 = conditions: MAPPIT configuration: N-N; pair source set: Finley_Y2H
# Bro = conditions: MAPPIT configuration: N-N; pair source set: screen_2
# Bet1 = conditions: pair source set: Lit-BM-16
# C15 = conditions: MAPPIT configuration: N-N; pair source set: Lit-BS-16
# CG5050 = conditions: MAPPIT configuration: N-N; pair source set: Curagen_high_conf
# rdx = conditions: MAPPIT configuration: N-N; pair source set: Curagen_high_conf
# Bfc = conditions: MAPPIT configuration: N-C; pair source set: screen_4
# CG17376 = conditions: MAPPIT configuration: N-N; pair source set: screen_1
# CG42565 = conditions: MAPPIT configuration: N-C; pair source set: screen_4
# CG42688 = conditions: MAPPIT configuration: N-C; pair source set: screen_4
# aspr = conditions: MAPPIT configuration: N-N; pair source set: Curagen_low_conf
# fok = conditions: MAPPIT configuration: N-C; pair source set: screen_3
# 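Further: HEK293T cells with Epo stimulation, STAT-responsive firefly luciferase reporter, fold induction versus unstimulated cells divided by the larger fold induction of two negative controls lacking either bait or prey.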
binder,measurement,setting,value
B1,MAPPIT interaction score,BicD,-0.381
B2,MAPPIT interaction score,BORCS6,2.8
B3,MAPPIT interaction score,Bin1,0.579
same,MAPPIT interaction score,Dhx15,1.72
same,MAPPIT interaction score,p53,-0.0711
B4,MAPPIT interaction score,Bro,3.14 (active)
B5,MAPPIT interaction score,Bet1; MAPPIT configuration: N-C,-0.272
same,MAPPIT interaction score,Bet1; MAPPIT configuration: N-N,-0.1
B6,MAPPIT interaction score,C15,0.0584
same,MAPPIT interaction score,CG5050,0.169
same,MAPPIT interaction score,rdx,-0.105
B7,MAPPIT interaction score,Bfc,1.54
same,MAPPIT interaction score,CG17376,0.354
same,MAPPIT interaction score,CG42565,2.57
same,MAPPIT interaction score,CG42688,2.18
same,MAPPIT interaction score,aspr,-0.256
same,MAPPIT interaction score,fok,0.776
